Assay results taken from PubChem BioAssay AID1259417 (TB Discovery Research, Infectious Disease Research Institute, 2018).
In all, about 1,100 compounds went through this assay and about 760 (69%) were called active. How the calls were made is not given here. The set was probably picked from earlier hits. Some of the results follow.

Experiment: M. tuberculosis growth inhibition, HTS (AID 1259417);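 further: bacteria grown with compound for 5 days at 37 °C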
Conditions: stronger effect = higher value, concentration not given here
[1] = M. tuberculosis DsRed fluorescence growth inhibition
[2] = M. tuberculosis growth inhibition

Row | SMILES | inhibition [1] | inhibition [2]
1 | CCc1nnc(NC(=O)c2cc3ccccc3oc2=O)s1 | 1% (active) | 47%
2 | CC1CCC(C(C)C)C(OC(=O)Cn2c(-c3ccc(F)cc3)[n+](C)c3ccccc32)C1 (stereo not drawn) | 94.3% (active) | 97.5%
3 | O=C(C=Cc1cccs1)N(CCCn1ccnc1)c1nc2ccccc2s1 | 98.3% (active) | 99.1%
4 | Cc1cc(O)ccc1Nc1nc(-c2ccccn2)cs1 | 71.9% (active) | 77.7%
5 | O=c1oc2ccccc2nc1/C=C(O)/C=C\c1ccccc1 | 99.1% (active) | 98.9%
6 | Cc1c(Cc2ccccc2)c(NCCCO)n2c(nc3ccccc32)c1C#N | 97.8% (active) | 87.9%
7 | Cc1cccc(OCC(O)CN2CCN(CCN3C(=O)c4cccc5cccc(c45)C3=O)CC2)c1C (stereo not drawn) | 3.21% (inactive) | -19.3%
8 | CC1(C)C=Cc2c(nc3ccccc3c2NCc2ccccc2)C1 | 16.7% (active) | 35.8%
9 | CCC1CCCCN1C(=O)COC(=O)c1cc2ccccc2cc1O (stereo not drawn) | 37.8% (active) | 89%
10 | CCC(C)(C)c1ccc(OCCCn2ccnc2)cc1 | 100% (active) | 99.6%
11 | Cc1ccc(-c2nc3c(cnn3-c3ccccc3)c(=O)o2)cc1 | 4.19% (inactive) | -0.344%
12 | COC(=O)COc1ccc(CSCC(=O)Nc2ccc3ccccc3c2)cc1 | 33.1% (active) | 58.5%
13 | CCOC(=O)Cn1cc(C#N)c2cccc(CC)c21 | 14.1% (active) | 56.3%
14 | CC(C)(C)NC(=O)COC(=O)c1snc(C(=O)NC2CCCCC2)c1N | 21.4% (active) | 66.6%
15 | O=C(OCC(=O)c1c[nH]c2ccccc12)c1ccc([N+](=O)[O-])s1 | 61.6% (active) | 52.7%
16 | NC(=O)c1c(NC(=O)c2cc(Cl)ccc2Cl)sc2c1CCCCCC2 | -5.89% (inactive) | -25.5%
17 | COC(=O)CN1C(c2cccc(Cl)c2)=Nc2ccc(Cl)cc2C1c1ccccc1 (stereo not drawn) | 10.1% (active) | 40.7%
18 | CCOC(=O)COc1ccc2c(c1)c(C(=O)OCC)c(C)n2CC | 51.2% (active) | 69.6%
19 | COC(=O)COc1ccc(NC(=O)c2ccccc2C)cc1 | 83.1% (active) | 93.5%
20 | Clc1ccc(OCCCCn2ccnc2)c(Br)c1 | 98.8% (active) | 99.3%
21 | COc1ccc(-c2c(C)[nH]n3c(=O)c(Cc4ccccc4)c(C)nc23)cc1 | 96.2% (active) | 81.3%
22 | CCOC(=O)CNC(=O)CSc1nc(-c2cccc(C)c2)ns1 | 56.7% (active) | 71.3%
23 | Cn1c(NC(=O)c2ccccc2)nc2ccccc21 | 98.3% (active) | 99.7%

Row | SMILES | inhibition [1] | inhibition [2]
24 | O=C(NC1CCCCC1)N1CCN(Cc2ccc3c(c2)OCO3)CC1 | 99.4% (active) | 100%
25 | Cc1c(Cl)ccc2sc(N(CCCn3ccnc3)C(=O)C=Cc3cccs3)nc12 | 99.5% (active) | 99.5%
26 | O=C(CCN1C(=O)C2C3C=CC(C4CC34)C2C1=O)Oc1cccc2cccnc12 (stereo not drawn) | 100% (active) | 101%
27 | COC(=O)CN1C(c2ccc(OC)cc2)=Nc2ccc(Cl)cc2C1c1ccccc1 (stereo not drawn) | 52.5% (active) | 79.3%
28 | O=C(NC(=S)N1CCc2ccccc21)c1ccccc1 | 20.8% (inactive) | 20.4%
29 | Cc1ccc(C)c(-c2nnc(NC(=O)c3cccc4ccccc34)o2)c1 | -3.96% (inactive) | -5.52%
30 | Cc1cccc(OCC(O)CN2CCN(C(c3ccccc3)c3ccccc3)CC2)c1C (stereo not drawn) | -6.14% (inactive) | -29.9%
31 | Cc1ccc(Sc2ccc(C=O)o2)cc1 | -0.277% (inactive) | 24.1%
32 | CCn1cc(C(=O)O)c(=O)c2cc(F)c(N3CCN(C)CC3)cc21 | 94.8% (active) | 94.2%
33 | O=C(CNCCN1CCOCC1)Nc1sc2c(c1C(=O)Nc1ccccc1)CCC2 | 100% (active) | 100%
34 | CSCCC(NC(=O)c1cc([N+](=O)[O-])cc([N+](=O)[O-])c1)c1nc2ccccc2[nH]1 (stereo not drawn) | 51.9% (active) | 71.3%
35 | CSc1nc2nc3c(c(=O)n2[nH]1)CCCC3 | 23.8% (active) | 41.7%
36 | CCc1ccc(OCC(=O)Nc2ccc(N3CCN(C(=O)c4cccs4)CC3)c(Cl)c2)cc1 | 0.597% (inactive) | -20.3%
37 | Cc1scc(C(=O)NCc2ccco2)c1-c1ccccc1 | 2.71% (inactive) | 6.55%
38 | Cc1ccc(C(C)C)c(OCCCCn2ccnc2)c1 | 98.9% (active) | 100%
39 | CC(Nc1nc(N2CCN(C(=O)c3ccc(Cl)cc3)CC2)nc2ccccc12)c1ccccc1 (stereo not drawn) | 0.606% (inactive) | -19.8%
40 | CCOC(=O)COc1ccc(C(=O)Nc2ccc(F)cc2)cc1 | 20.5% (active) | 42.4%
41 | Clc1cc(Br)ccc1OCCCCn1ccnc1 | 99.4% (active) | 99.4%
42 | CCOC(=O)CSCC(=O)Nc1c(C(=O)C2CC2)oc2ccccc12 | 27.6% (active) | 48.3%
43 | Cc1cc(C(=O)Oc2ccccc2)ccc1[N+](=O)[O-] | 10.6% (active) | 55.9%
44 | CCC(C)c1ccc(OCCCCn2ccnc2)cc1 (stereo not drawn) | 100% (active) | 100%
45 | CCc1cccc2sc(N(CCCn3ccnc3)C(=O)c3cccs3)nc12 | 88.1% (active) | 97.7%
46 | COc1cccc(OC)c1C(=O)Nc1ccc(Cl)c(-c2nc3ccccc3s2)c1 | 72.8% (active) | 62.9%

Row | SMILES | inhibition [1] | inhibition [2]
47 | CCOc1ccccc1NC(=O)CSc1nc2ccc(NC(=O)c3ccccc3Cl)cc2s1 | -3.22% (inactive) | -11.8%
48 | O=C(Nc1ccc(N2CCN(Cc3ccccc3F)CC2)cc1)c1ccc([N+](=O)[O-])o1 | 100% (active) | 99.7%
49 | CN(C)c1ccc(Nc2nc(-c3ccccn3)cs2)cc1 | 54.1% (active) | 38.2%
50 | O=C(Nc1nnc(-c2ccccc2Cl)o1)c1cccc(Oc2ccccc2)c1 | 94% (active) | 93.2%
51 | C=CCc1cc(Cl)ccc1OCCCCn1ccnc1 | 100% (active) | 100%
52 | CC(=O)OCC#CCSc1nnc(-c2ccc(Br)cc2)o1 | 49.2% (active) | 48%
53 | CC(=N/N=C1\NC(=O)C(Cc2ccc(F)cc2)S1)c1ccc(Cl)cc1 (stereo not drawn) | 8.19% (inactive) | -27.8%
54 | O=S1(=O)C=C(Sc2nnc(-c3ccccc3)o2)c2ccccc21 | 100% (active) | 101%
55 | CCOC(=O)c1c(C)oc2ccc(OC(=O)c3cccs3)cc12 | -0.261% (inactive) | 2.41%
56 | O=C(CSc1nnc(Cc2ccccc2)o1)Nc1nccs1 | 1.22% (inactive) | -3.79%
57 | COc1cccc(N2CCN(Cc3nc(N)nc(Nc4ccc(C)c(Cl)c4)n3)CC2)c1 | 9.68% (inactive) | 23.6%
58 | Cc1ccc(C(=O)Oc2cccc(NC(=O)c3ccccc3)c2)cc1C | 0.632% (inactive) | 1.38%
59 | CCOC(=O)COc1ccc2cc(-c3ccc(OC)c(OC)c3)c(=O)oc2c1 | 43.5% (active) | 53.6%
60 | O=C(CC(O)(C(F)(F)F)C(F)(F)F)Nc1ccc(Cl)c(Cl)c1 | 100% (active) | 101%
61 | CSc1nsc(SCC(=O)N2CCN(c3ccccc3)CC2)n1 | 98.3% (active) | 98.7%
62 | COC(C)(C)C#CC(=O)c1cccc2ccccc12 | 100% (active) | 98.9%
63 | CCOC(=O)COc1ccc2c(=O)c(-c3ccc(OC)cc3)c(C)oc2c1 | 83.6% (active) | 94%
64 | c1ccc(CCNc2nc3ccccc3[nH]2)cc1 | 21.4% (active) | 32.9%
65 | O=C(C=Cc1ccccc1)Nc1nnc(-c2ccc3c(c2)CCCC3)o1 | 8.27% (inactive) | 19.3%
66 | CCOC(=O)C(Cc1ccccc1)C(=O)Nc1cccc2ccccc12 (stereo not drawn) | -0.257% (inactive) | -5.18%
67 | Cc1ccccc1Nc1nc(NCc2ccco2)c2ccccc2n1 | -6.74% (inactive) | -22.5%
68 | C=CCOC(=O)COc1ccc2c(-c3cc4ccccc4oc3=O)cc(=O)oc2c1 | 37.7% (active) | 60.7%
69 | c1ccc2cc3nc4c(ccc5ccccc54)nc3cc2c1 | 97.7% (active) | 99%

Row | SMILES | inhibition [1] | inhibition [2]
70 | CCCCC(=O)Nc1nnc(-c2ccc(Br)cc2)o1 | 5.72% (inactive) | 15.5%
71 | Cc1ccc2oc(-c3cc(NC(=O)Cc4ccccc4)ccc3Cl)nc2c1 | 88% (active) | 49.9%
72 | COc1c(N2C[C@@H]3CCCN[C@@H]3C2)c(F)cc2c(=O)c(C(=O)O)cn(C3CC3)c12 | 101% (active) | 100%
73 | CC(=O)c1ccc(NCCC(=O)c2ccco2)cc1 | 17.6% (active) | 59.4%
74 | Cc1ccc([N+](=O)[O-])cc1NC(=O)CN(C(=O)c1ccccc1Cl)C1CCCCC1 | 75.1% (active) | 49.8%
75 | O=S(=O)(Nc1cccc2cccnc12)c1ccc(Br)cc1 | 73.1% (active) | 91.6%
76 | CCC(C)c1ccc(OCCn2ccnc2)cc1 (stereo not drawn) | 99.2% (active) | 99.6%
77 | Cc1cnc(NC(=O)CSc2ccc(Cl)cc2)s1 | -1.45% (inactive) | -17.5%
78 | CC(=O)c1cccc(Nc2cc(C)nc3c2ccc2ccccc23)c1 | 10.9% (inactive) | -33.8%
79 | CCOc1ccc(NCCC(=O)c2cccs2)cc1 | -0.257% (inactive) | -9.66%
80 | CC(C)(C)c1ccc(C(=O)Nc2nnc(-c3cccnc3)o2)cc1 | 83.8% (active) | 89.3%
81 | Cc1ccc(NC(=O)c2cc3cc(Cl)cc(Cl)c3oc2=O)c(C)c1 | 9.67% (active) | 43.2%
82 | CCOC(=O)Cc1c(C)nc2c(-c3cccc(Br)c3)c[nH]n2c1=O | 98.3% (active) | 97.9%
83 | O=C(Nc1ncnc2sc3c(c12)CCCC3)c1ccc(F)cc1 | 26.6% (active) | 61.8%
84 | O=C1c2cccc3cccc(c23)C(=O)N1c1ccc2[nH]c(=O)[nH]c2c1 | 36.4% (active) | 63.9%
85 | COC(=O)C(C)Oc1ccc2c(=O)c(Oc3ccccc3Br)coc2c1 (stereo not drawn) | 59.3% (active) | 82.3%
86 | Cc1ccccc1Nc1nc(-c2ccccn2)cs1 | 87.2% (active) | 92.7%
87 | O=C(C=Cc1cccc(C(F)(F)F)c1)Nc1cccc(C(F)(F)F)c1 | 25.5% (inactive) | 6.54%
88 | CCC(C)NCCOc1ccc(C(C)(C)c2ccccc2)cc1 (stereo not drawn) | 98% (active) | 94.4%
89 | COC(=O)c1sc(NC(=O)c2c(F)c(F)c(F)c(F)c2F)c(C(N)=O)c1C | 98.6% (active) | 96.9%
